outcome, Potency and activation data for 13 molecules are collected here from PubChem BioAssay (NCATS).

The nature of assay [1]: S16 Schwann cell viability assay (CellTiter-Glo assay) (AID 624031). Also: series mostly up to about 58 µM; nearly all actives have a fitted effect of over 70% in size. An outline of the steps: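 Luminescent ATP read-out (CellTiter-Glo) after 24 h compound exposure of native S16 rat Schwann cells at 37 °C. Signals were normalized between cell-free wells and DMSO-treated cells, set as 0% activity.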
For orientation: ATP-based viability assays read luminescence as a measure of living cells.

A short description of assay [2]: S16 Schwann cell PMP22 intronic element firefly luciferase assay (AID 624032). Also: series mostly up to about 58 µM; nearly all actives have a fitted effect of over 30% in size. Summed up:
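Rat S16 Schwann cells stably carrying firefly luciferase driven by a PMP22 intronic element, in 10% FBS, treated 24 h at 37 C. ONE-Glo luminescence normalized to PTC124 control and DMSO (0%); curves classed by r2, magnitude and activity.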

A short description of assay [3]: S16 Schwann cell PMP22 intronic element beta-lactamase assay (AID 624044; calls by dose curve; also: nearly all actives have a fitted effect of over 15% in size). Summed up:
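Rat S16 Schwann cells with beta-Lac driven by a PMP22 intronic element, compound-treated 24 h at 37 °C. LiveBLAzer FRET B/G read: 460 nm normalized to potassium clavulanate vs DMSO; 535 nm FRET as viability; concentration-effect curves classified.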

Assay [4] is described as follows: qHTS assay for small molecule agonists of the antioxidant response element (ARE) signaling pathway (AID 651741; active = well fitted activation curve with a large enough effect in the signal ratio; the % refers to the signal ratio; also: potency is read from the fitted curve at half-maximal effect). Summed up:
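HepG2 ARE-bla cells plated at 2,000 cells/well and incubated 5 h at 37 C/5% CO2 received 23 nL compound in DMSO. After 16 h at 37 C, LiveBLAzer B/G FRET substrate was applied for 2 h at room temperature and fluorescence read.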
For orientation: In qHTS, concentration-response curves come from the screen itself.

Assay [5] can be described thus: qHTS assay for small molecule activators of the p53 signaling pathway (AID 651743; active = well fitted activation curve with a large enough effect in the signal ratio, not every such curve was filed as active; the % refers to the signal ratio; also: series mostly up to about 92 µM). Particulars: HCT-116 p53RE-bla, beta-lactamase FRET ratio, 16 h; stronger effect = higher value. An outline of the steps:
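HCT-116 p53RE-bla, 4,000 cells/well; 5 h settle; cpd/DMSO 16 h, 37 C; LiveBLAzer B/G 2 h RT; fluorescence intensity.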

Assay [6] is described as follows: qHTS assay for small molecule activators of the nuclear factor-kappa B (NF-kB) signaling pathway (AID 651749; active = well fitted activation curve with a large enough effect in the signal ratio; the % refers to the signal ratio; also: series mostly up to about 77 µM). Particulars: NF-kB-bla ME-180 cells, beta-lactamase FRET ratio, 16 h; stronger effect = higher value. An outline of the steps:
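Incubation lasted 16 hr at 37C in 5% CO2 after 23 nL compound addition to ME-180 NF-kB-bla cells. Activation appears as beta-lactamase-mediated FRET loss.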

For assay [7], the target named is Tumor necrosis factor (Homo sapiens) (UniProt P01375). The assay is described as follows: qHTS assay to identify small molecules that stimulate Tumor Necrosis Factor-alpha (TNF-alpha) secretion (AID 651757; active = well fitted curve in the direction sought with a large enough effect in the signal ratio; the % refers to the signal ratio). Summed up:
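THP-1 cells were exposed to compounds for 17 hrs at 37 C, after which secreted TNF-alpha was measured by homogeneous HTRF (TR-FRET) using cryptate- and XL665-labeled anti-TNF-alpha antibodies, read after 3 hr at room temperature.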

Assay [8] can be described thus: qHTS assay for small molecule disruptors of the mitochondrial membrane potential - 1 hr assay (AID 651754; calls by dose curve; also: nearly all actives have a fitted effect of over 35% in size). An outline of the steps:
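HepG2 cells, attached overnight at 37C, were exposed to compound or DMSO vehicle for 1 hr at 37C, 5% CO2, then stained with Mito-MPS dye for 30 min. Red aggregate versus green monomer fluorescence reports membrane potential.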

A short description of assay [9]: qHTS assay for small molecule disruptors of the mitochondrial membrane potential - 5 hr assay (AID 651755; calls by dose curve; also: nearly all actives have a fitted effect of over 40% in size). Summed up:
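HepG2 cells (2,000/well), attached overnight, exposed to compound 5 hr at 37C, then Mito-MPS dye 30 min. Fluorescence read for monomers (490/535 nm) and aggregates (540/590 nm).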

The nature of assay [10]: qHTS assay to identify small molecules that stimulate interleukin-8 (IL-8) secretion (AID 651758; active = well fitted activation curve with a large enough effect in the signal ratio; the % refers to the signal ratio). Summed up:
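THP-1 cells (2000/well) exposed to compound 16 h at 37 C; secreted IL-8 then detected by HTRF with cryptate- and XL665-labelled anti-IL-8 antibody pair after 1-3 h at room temperature.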

Inconclusive results are not listed. Entries that show only a call come without a potency. Unmarked numbers belong to inactive results. Activity calls are given as the source filed them. Unless noted, calls follow the shape of the dose curve; as a rule, active = well fitted curve in the direction sought with a large enough effect; inconclusive = small, poorly fitted or top-dose-only effect, or another doubt; inactive = no such curve, though single readings can be large; an effect the other way counts as inactive or inconclusive.

Tumor necrosis factor (Homo sapiens), sequence (P01375 whole entry, looked up): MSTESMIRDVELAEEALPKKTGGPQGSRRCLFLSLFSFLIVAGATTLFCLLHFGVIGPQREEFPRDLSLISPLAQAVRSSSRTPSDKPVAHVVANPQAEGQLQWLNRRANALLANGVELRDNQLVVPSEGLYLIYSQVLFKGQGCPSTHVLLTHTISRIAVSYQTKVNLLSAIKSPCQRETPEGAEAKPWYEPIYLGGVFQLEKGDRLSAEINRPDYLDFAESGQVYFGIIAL

`NC(N)=NCCN1CCCCCCC1`: the molecule was called inactive in assay [1] and in assay [3]. In assay [2], the Potency result is “inactive”.

Consider `C[C@@H](N)C(=O)O`, for which the molecule was called inactive in [1] and in assay [3]. Besides, the Potency result in assay [2] was “inactive”.

Consider `COc1ccc2cc(CCC(C)=O)ccc2c1`, for which the molecule was classed as inactive in assay [1] and in [3]. Further, the Potency entry in assay [2] was “inactive”.

In the case of `O=C1C(c2[nH]c3ccccc3c2O)=Nc2ccccc21`, the result in assay [1], in assay [3] and in [7] was inactive. The Potency result in assay [2] was “inactive”. In addition, in assay [4], the Potency is 47.3 µM (active). Also, the activation is -4.39% in [5] and -0.0626% in [6].

On to `CCCNC(C)(C)COC(=O)c1ccccc1`, for which the result in assay [1] and in assay [3] was inactive. In addition, in assay [2], the Potency result was “inactive”.

For `O=C1c2ccccc2C(=O)C1c1ccc(Br)cc1`, the result in assay [1] and in assay [3] was inactive. Besides, in assay [2], the Potency entry was “inactive”.

Consider `O=C(CN1CCNCC1)NC1CCCCC1`, for which the call in [1] and in [3] was inactive. Besides, the Potency result in assay [2] is “inactive”.

As to `Cc1ccccc1N=Nc1ccc(N=Nc2c(O)ccc3ccccc23)c(C)c1`, the outcome in [1] and in [3] was inactive. In addition, the Potency entry in assay [2] was “inactive”.

For `CCCCOC(=O)c1ccc(N)cc1`, the result in assay [1], in assay [3], in [7] and in assay [10] was inactive. In addition, the Potency entry in [2], in assay [8] and in [9] was “inactive” each time. Besides, the activation in [5] was -1.05%; in [6], -0.245%.

On to `CC(=O)Nc1ccc(OCCOCCOc2ccc(NC(C)=O)cc2)cc1`, for which the outcome in assay [1] and in assay [3] was inactive. Further, the Potency entry in [2] was “inactive”.

In the case of `CC(=O)SC[C@@H](Cc1ccccc1)C(=O)NCC(=O)OCc1ccccc1`, the molecule was called inactive in [1] and in [3]. The Potency result in assay [2] was “inactive”.

In the case of `CCOC(=O)c1cccnc1`, the outcome in [1] and in [3] was inactive. In [2], the Potency entry is “inactive”.

Consider `NCc1ccc(S(N)(=O)=O)cc1`, for which the molecule was called inactive in assay [1] and in [3]. Further, in assay [2], the Potency entry was “inactive”.
